These results are taken from PubChem BioAssay AID2599 (Sanford-Burnham Center for Chemical Genomics, 2010).

Hit rate of the full screen: of about 330,000 compounds, about 5,800 (1.8%) were called active. Shown is part of a subset that was picked to be rich in actives. A number with no mark means an inactive call.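 The calls were made as follows: active = inhibition above about 50% at the single tested dose (limit read from the data); inactive = the rest.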

Sequence of Sentrin-specific protease 6 (Homo sapiens) (Q9GZR1 628-1112 limits assumed): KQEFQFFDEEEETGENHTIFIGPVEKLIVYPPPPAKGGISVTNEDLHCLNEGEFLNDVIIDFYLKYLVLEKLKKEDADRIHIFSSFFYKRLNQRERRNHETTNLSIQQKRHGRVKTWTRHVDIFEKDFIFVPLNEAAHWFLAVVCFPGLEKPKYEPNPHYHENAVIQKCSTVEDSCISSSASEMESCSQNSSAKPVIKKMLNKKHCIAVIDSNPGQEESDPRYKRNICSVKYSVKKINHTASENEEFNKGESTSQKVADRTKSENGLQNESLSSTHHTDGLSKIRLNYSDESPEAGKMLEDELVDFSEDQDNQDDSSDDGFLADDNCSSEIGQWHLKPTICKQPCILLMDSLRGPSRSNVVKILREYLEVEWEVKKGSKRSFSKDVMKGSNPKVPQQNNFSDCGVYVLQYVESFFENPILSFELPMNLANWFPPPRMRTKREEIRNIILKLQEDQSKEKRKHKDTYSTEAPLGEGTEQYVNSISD

This assay addresses Sentrin-specific protease 6 (Homo sapiens) (UniProt Q9GZR1). As to the kind of experiment: inhibition of human SENP6 catalytic domain – biochemical, luminescence, uHTS, primary screen (AID 2599).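 Also: plate controls were DMSO wells with enzyme for no effect and DMSO wells lacking enzyme for full effect.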 Conditions: Recombinant SENP6 catalytic domain, aminoluciferin luminescence; at 10 µM; hits give high values.
Broadly, the inhibition is the drop in the measured response relative to a control, in per cent. In the case of `O=C(O)c1ccccc1C(=O)Nc1nc(-c2ccccc2)cs1`, the inhibition was -12.1%. For `OC(CN=c1sc2ccccc2n1CC(O)COc1ccccc1)COc1ccccc1` (stereo not given) the value was -0.866%. Under `Nc1ccc(N=Nc2ccccc2Cl)c(N)n1` stands 81.2% (active). Under `CCCCC(CC)C(=O)Nc1ccc(Cl)cn1` (stereo not given) stands 0.311%; under `c1ccc(Nc2nc(-c3ccncc3)cs2)nc1`, 88.8% (active); under `CC(=O)O[C@H]1c2ccccc2-c2ccccc2[C@@H]1OC(C)=O`, 8.21%.

In the case of `COc1ccc(OCC(=O)Nc2nnc(-c3ccco3)s2)cc1`, the inhibition was -16.6%. For `O=C(COC(=O)c1ccc2c(c1)OCCO2)NCc1ccccc1Cl` the value was 3.1%; for `CC(=O)c1sc(NC(=O)c2ccc(C)cc2)nc1C`, 62% (active).

`Cc1cccc(N)c1SC1CCCCC1O` (stereo not given): the inhibition is 14.9%. For `Cc1ccc(NC(=O)CSc2nc(=O)n(CCN(C)C)c3c2CCCC3)c(C)c1` the value was -3.87%; for `CS(=O)(=O)n1nc(-c2ccco2)nc1N`, 12.1%.

Regarding `CCCOc1ccc(NC(=O)CC2C(=O)N(C)C(=S)N2Cc2ccc3c(c2)OCO3)cc1` (stereo not given), the inhibition was -5.66%. For `C#CCOc1ccccc1/C=C1/C(=O)ON=C1C` the value was 9.07%; for `CCOC(=O)CSc1nnc(-c2cccc(Br)c2)o1`, -8.5%. For `CC(C)c1cc(C(=O)N/N=C/C(Br)=C/c2ccccc2)n[nH]1`, the inhibition is 2.83%. Under `Cc1ccc2c(c1)N(C(=O)CCC(=O)N1CCc3ccccc3C1)CCO2` stands 10.2%; under `CCS(=O)(=O)Nc1ccc(C(=O)NCCSc2ccccc2)cc1`, 11.9%.

Turning to `COc1ccc(-c2cc3ccc(OCc4nn[nH]n4)cc3oc2=O)cc1`, the inhibition is 68.8% (active). With `CSC1=N/C(=C\C=C\c2cccs2)C(=O)S1`, the inhibition is 77.8% (active). Under `CC(OC(=O)c1ccc(S(=O)(=O)N2CCOCC2)cc1)c1ccccc1` (stereo not given) stands -4.11%; under `O=C(Nc1ccc(N2CCOCC2)cc1)c1ccc2c(c1)OCO2`, 25.4%; under `O=C(CC(O)(C(F)(F)F)C(F)(F)F)Nc1ccc(Cl)c(Cl)c1`, 1.52%. With `O=C(Nc1ccc(Cl)cn1)c1ccc2c(c1)OCCO2`, the inhibition is 76.8% (active). On to `O=C(CCCN1C(=O)/C(=C/c2ccccc2)SC1=S)Nc1ccc(O)cc1`, for which the inhibition is 21.3%.

In the case of `COc1ccc(N2CCN(C(=O)c3ccc4c(Cl)c5c(nc4c3)CCCC5)CC2)cc1`, the inhibition is -0.317%. Under `CCOC(=O)C(CC)Sc1ncnc2c1nnn2-c1ccc(F)cc1` (stereo not given) stands -3.73%; under `Cc1nnc(SCC(=O)Nc2ccc(S(=O)(=O)Nc3ccc(Cl)nn3)cc2)s1`, -2.31%. In the case of `CSCCC(NC(=O)COc1ccccc1)C(=O)Nc1ccc(C)cc1` (stereo not given), the inhibition was -14.9%. For `CCOc1ccc(NC(=O)COc2ccc(S(=O)(=O)N3CCCC3)cc2)cc1` the value was -19.8%; for `CC(C)n1cnc2c(NCc3ccccc3)cc(N[C@@H](CO)Cc3ccccc3)cc21`, 75.8% (active); for `N#Cc1ccccc1NC(=O)c1ccc2c(c1)OCO2`, -12.5%. For `Cc1ccc(/C(N)=N/OC(=O)COc2ccc(Cl)c(C)c2)cc1` the value was -9.12%. For `O=C(COC(=O)c1cc(S(=O)(=O)N2CCOCC2)ccc1F)NC1CC1` the value was -2.29%.

`N#Cc1cc([N+](=O)[O-])ccc1Oc1cccc(/C=N/NC(=O)c2ccc(Cl)cc2)c1`: the inhibition was -30.8%.

Consider `Cc1ccc(NC(=O)c2sccc2C)cc1[N+](=O)[O-]`, for which the inhibition was 82.7% (active). For `O=C(Nc1ccn(Cc2ccccc2F)n1)c1ccc(COc2ccc(Cl)cc2Cl)o1` the value was 25.5%; for `Cc1ccc(CNC(=O)CC2Sc3ccccc3NC2=O)cc1` (stereo not given), -4.12%; for `O=C(Nc1ccc(NC(=O)c2ccco2)c(Cl)c1)c1cccc([N+](=O)[O-])c1`, 14.1%. For the compound `Cc1[nH]c(C)c(S(=O)(=O)N2CCC(C)CC2)c1C(=O)N1CCCC1`, the inhibition was 0.187%.

Take `O=C(CCCN1C(=O)c2ccccc2C1=O)Oc1ccc(Cl)cc1`: the inhibition was 1.14%.

As to `Cc1ccc(OCc2nc3ccccc3n2C)cc1`, the inhibition was 65.3% (active). On to `Cc1nn(C)c(C)c1NS(=O)(=O)c1ccc(OC(F)(F)F)cc1`, for which the inhibition is 5.85%. Under `C=CCN(c1ccc(C(=O)Nc2cc(C)cc(C)c2)cc1)S(C)(=O)=O` stands 7.58%; under `CCN1CCN(C(=O)/C=C\C(=O)O)CC1`, -13.9%; under `COc1ccc(/C=C2\CCc3ccccc3C2=O)c(OC)c1OC`, -14.7%. Under `O=C(NNS(=O)(=O)c1ccccc1C(F)(F)F)c1cc2ncc(C(F)(F)F)cc2s1` stands 4.2%; under `Oc1ccc(N=Nc2nccs2)c(O)c1`, 87.3% (active); under `COc1ccc(C(=O)Nc2ccc3nc(N4CCCCC4)cc(C)c3c2)cc1OC`, -7.43%. Regarding `CN(C(=O)c1c(Cl)cnn1C)C12CC3CC(CC(C3)C1)C2`, the inhibition was 5.39%. Take `O=C(N/N=C/c1ccc(Cl)c(Cl)c1)c1ccc2nc[nH]c2c1`: the inhibition was -7.64%. Under `Cc1ccc(SCC(=O)Nc2ncc(C)s2)cc1` stands -5.14%. Under `CCCCSc1nnc(-c2ccc(C)cc2)o1` stands 50.8% (active); under `COc1ccccc1NC(=O)CSc1nnc(-c2ccoc2C)n1CCc1ccccc1`, -3.86%.

On to `CC(OC(=O)CCc1nc(=O)c2ccccc2n1C)C(=O)NCc1ccc2c(c1)OCO2` (stereo not given), for which the inhibition was -15.7%. For `Cc1cc2oc3ccc(NCCC4CCCN4C)cc3c(=O)c2cc1C` (stereo not given) the value was 2.23%.

For `COc1cc(/C=N/NC(=O)c2ccc(N3CCCC3=O)cc2)ccc1O`, the inhibition is -7.53%.

For `Cc1oc2c(c1C(=O)N1CCOCC1)C(=O)c1ccccc1C2=O`, the inhibition is 68.9% (active). Under `O=C1CCC(=O)N(c2ccccc2)N1` stands -18.9%.

For the compound `O=C(Nc1ccc(NC(=O)c2ccc3c(c2)OCO3)cc1)c1cccc(Cl)c1`, the inhibition is -11.5%. `Cc1ccc(C(=O)Nc2nc(N)n(-c3ccccc3)n2)cc1`: the inhibition is -27.7%. Under `O=C(O)c1ccc(N=NN2CCOCC2)cc1` stands 17.8%. Under `OC(c1nnc(-c2ccccc2)o1)c1cccs1` (stereo not given) stands -10.9%. Regarding `O=C(Nc1ccccc1)Nc1ccccc1C(=O)NCc1ccco1`, the inhibition is 75.2% (active). Under `COC(=O)c1cccc(C(=O)N2CCCC(Nc3ccc4c(c3)OCCO4)C2)c1` (stereo not given) stands 8.68%; under `COc1cc(SC)ccc1C(=O)NCCOc1ccccc1Cl`, 13.4%; under `CC(=O)Nc1ccc(OC(=O)COc2ccc(Br)cc2)cc1`, -9.28%. Regarding `N#Cc1cc([N+](=O)[O-])ccc1NCC1CCCO1` (stereo not given), the inhibition is -15.1%.

`CC1=CC(=C(C#N)c2nc3ccccc3s2)C=C(C)N1c1ccc(F)cc1F`: the inhibition was 63.9% (active). Consider `O=C(O)Cc1ccc(NC(=O)Nc2cccc3ccccc23)cc1`, for which the inhibition was -11.3%.

On to `CCOc1ccc(-n2c(SCC(N)=O)nnc2-c2ccco2)cc1`, for which the inhibition is -12.9%. Under `O=C(OCC(=O)N1CCCC1)c1ccco1` stands -23.3%. For `COC(=O)c1ccccc1NC(=O)C1(S(=O)(=O)c2ccc(Cl)cc2)CC1` the value was 16.9%. Under `CCCCCc1ccc(-c2ccc(C(=O)O)cc2)nc1` stands 95.9% (active). As for `CCOc1ccc(N/C=C/C(=O)c2ccccc2)cc1`, the inhibition is 94.4% (active). As for `CCOC(=O)N1CCC(NC(=O)c2cnn3ccccc23)CC1`, the inhibition was 3.17%.

Take `Cc1nnc(Nc2ccccc2F)s1`: the inhibition was 8.06%. For `COC1=C(N2CCOCC2)C(=O)c2ccccc2C1=O` the value was 44.9%; for `CN(C)C(=O)c1ccc(NC(=O)COC(=O)c2cc3c(s2)CCCCC3)cc1`, -9.42%; for `O=C(c1cccc(S(=O)(=O)Nc2ccccc2Cl)c1)N1CCN(C(=O)c2ccco2)CC1`, 0.095%. Under `CNC(C)C#Cc1ccc2sc3cc(OC)c(OC)cc3c(=O)c2c1` (stereo not given) stands 78.2% (active); under `O=C(Nc1cc2ccccc2oc1=O)C1CCCCC1`, 62.5% (active). Under `Cc1coc2cc3oc(=O)c(CCC(=O)O)c(C)c3cc12` stands 1.41%; under `COc1cc(/C=C2\Oc3ccc(C#Cc4ccc(O)cc4)cc3C2=O)cc(OC)c1`, -11.5%. Consider `CCOc1cc2[nH]c(=S)n(CCCN3CCCC3=O)c(=O)c2cc1OCC`, for which the inhibition was -8.53%. For `c1ccc(CN=C2Nc3ccccc3CS2)nc1` the value was 52.5% (active); for `c1ccc(C2CCC(N3CCC(N4CCCCC4)CC3)CC2)cc1` (stereo not given), -12.6%.

In the case of `O=C(CN1CCCCC1)Nc1ccccc1C(=O)NC1CC1`, the inhibition was -13.9%.

As for `N/C(=N\OC(=O)c1cc(-c2ccccc2)nc2ccccc12)c1ccncc1`, the inhibition was -23.3%.

Consider `Cc1sc2ncn(CC(=O)NCCCC(=O)NCc3ccc(F)cc3)c(=O)c2c1C`, for which the inhibition is -35.1%. For `COc1ccccc1N1CCN(C(=O)CCS(=O)(=O)c2ccc3c(c2)NC(=O)C(C)S3)CC1` (stereo not given), the inhibition was 4.9%. Under `Cc1c(C(=O)NC(C)C2CC3CCC2C3)cccc1[N+](=O)[O-]` (stereo not given) stands -22.4%. Under `CCCc1ccc(OCCNC(=O)c2ccccc2Br)cc1` stands 14.6%. For `CCOC(=O)C1CCN(C(=O)CN2C(=O)c3cccnc3Oc3ccc(C)cc32)CC1` the value was -14.4%; for `O=C(Nc1nnc(SCc2ccccc2)s1)c1ccco1`, 63% (active).
